About 83,000 compounds went through this panel and 20% of them were active in at least one assay; those are over-represented in the sample as a whole.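 Method: cells in 96-well plates; compound added at one concentration; 48 h incubation; percent growth measured; values under 10 scored active.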 Values without a mark were called inactive. Activity calls are given as the source filed them.
Tested on: UO-31 renal
Assay: NCI-60 one-dose screen, 48 h (100 = growth as untreated, 0 = no growth, -100 = all killed)
Conditions: 10 µM unless noted

| Structure (SMILES) | growth |
| --- | --- |
| COc1ccc(/C(C)=C(\c2ccc(Cl)cc2)c2ccc(OCCN3CCCC3)cc2)cc1F | 28.9% |
| Nc1c(-c2nc3ccccc3c(=O)[nH]2)nnn1-c1ccc(Cl)cc1 | 48% |
| O=C(/C=C/C12c3ccccc3C(c3ccccc31)C1C(=O)NC(=O)C12)c1ccc(Cl)cc1 (centres undefined) | -55.2% (active) |
| Clc1ccc(-c2cn(-c3ccccc3)c(-c3ccccc3)n2)cc1 | 67.8% |
| COc1cc(C2C=C(c3cccc(NC(C)=O)c3)Nc3ncnn32)cc(OC)c1OC (centres undefined) | 59.6% |
| COc1cc(NC(=O)c2cc(O)c(CC=C(C)C)c(O)c2)cc2c1O[C@]1(C)CC[C@@H](O)C(C)(C)[C@H]1C2 | -11.9% (active) |
| Clc1ccc(/C=C/c2nc(Nc3ccc(Cl)cc3)c3ccccc3n2)cc1 | 70% |
| C=C1C(=O)O[C@H]2[C@H]1CC/C(COC(=O)/C=C\C(=O)NCc1ccc(Cn3c(=O)sn(CCCC)c3=O)cc1)=C\CC[C@@]1(C)O[C@@H]21 | -100% (active) |
| O=[N+]([O-])c1ccc2[nH]cc(-c3c4ccsc4cc4[nH]c5ccc([N+](=O)[O-])cc5c34)c2c1 | 22.9% |
| CC1=NN(c2cccc(Cl)c2)C(=O)/C1=C\c1cn(CC(O)CN2CCCCC2)c2ccccc12 (centres undefined) | 67% |
| Clc1ccc(-c2nc(NCCc3ccccc3)nc3c(NCCc4ccccc4)cnn23)cc1 | 86.7% |
| O=C(C[C@@]1(O)C(=O)Nc2c(Cl)ccc(Cl)c21)c1ccc(C2CC2)cc1 | 37.9% |
| CCC(O)(C(c1ccccc1)c1ccccn1)C(c1ccccc1)c1ccccn1 (centres undefined) | 84.3% |
| Cc1nc(Nc2ccc(S(=O)(=O)Nc3cc(C)on3)cc2)c2ccccc2n1 | 84.2% |
| CCOc1cc(C2C(Cl)C(=O)N2n2cnnc2)ccc1O (centres undefined) | 86% |
| NC(=Nc1ccc(N)cc1)C(N)=Nc1ccc(N)cc1 | 92.9% |
| CCCCCCCCCCCCCCCCCC1=NCCN1C(=O)OCCO | 29.5% |
| NC(=S)c1csc(CCNC(=O)c2ccccc2)n1 | 91% |
| O=C1CCC(N2C(=O)c3cccc(NCCCC4CCN(CCNC(=O)c5cc6c(o5)C(=O)c5ccccc5C6=O)CC4)c3C2=O)C(=O)N1 (centres undefined) | -72.9% (active) |
| Nc1c(-c2nc3ccc(Br)cc3c(=O)[nH]2)nnn1-c1ccccc1 | 106% |

| Structure (SMILES) | growth |
| --- | --- |
| O=C(Oc1ccc[nH]c1=O)c1cc([N+](=O)[O-])cc([N+](=O)[O-])c1 | 96.7% |
| COc1ccc(-c2cc(-c3ccc(Nc4nc(Nc5ccccc5)nc(Nc5ccc(Cl)cc5)n4)cc3)nc(N)n2)cc1 | 69% |
| CSc1ccc(Cl)c(C(=O)Nc2sccc2C(N)=O)c1 | 80.6% |
| OCCCCc1nccc2c1[nH]c1ccccc12 | 95.1% |
| CCOC(=O)c1sc(-c2ccc(OS(=O)(=O)c3ccc(C(C)(C)C)cc3)c(C=O)c2)nc1C | 29.9% |
| CCOC(=O)c1cnn2c(-c3ccc(Cl)cc3)nc(NCc3ccccc3)nc12 | 59.9% |
| COc1ccc(/C=C2\COc3ccc(O)cc3C2=O)cc1OC | 66.6% |
| CS(=O)(=O)c1ccc(N/N=C/c2c(-c3ccc(S(C)(=O)=O)cc3)[nH]c3ccc(F)cc23)cc1 | 53.8% |
| N#Cc1cnn2c(-c3ccc(Cl)cc3)nc(NCCc3ccccc3)nc12 | 72.9% |
| Cc1nc(Nc2cccc(NC(=O)Nc3ccc(Cl)cc3)c2)c2ccccc2n1 | 88.2% |
| Nc1ccc(-c2cc3c(Nc4ccc(OCc5cccc(F)c5)c(Cl)c4)ncnc3s2)cc1 | 19.6% |
| O=[N+]([O-])c1ccc(-c2cc3c(Nc4ccc(Sc5nc6ccccc6s5)c(Cl)c4)ncnc3s2)cc1 | 43.4% |
| C=C1c2c(C)nn(-c3ccc(O)cc3)c2N(C)C23C[C@@H]1C1(C)c4c(C)nn(-c5ccc(O)cc5)c4N(C)C(C)(C[C@H]12)C3 (some centres undefined) | 22.4% |
| CN(C)CCC(O)(Cc1ccccc1)c1ccccc1 (centres undefined) | 87.8% |
| NS(=O)(=O)c1cnccc1-n1ccc(=O)c(S(N)(=O)=O)c1 | 68.6% |
| Oc1[nH]c2ccccc2c1/C=c1/cc2c(c(-c3ccc(F)cc3)n1)=Nc1ccccc1-2 | -12.1% (active) |
| COc1cc(/C=C/C(=O)c2ccc(Nc3nc(Nc4ccccc4)nc(Nc4ccc(Cl)cc4)n3)cc2)cc(OC)c1OC | 50.6% |
| CCOC(=O)C1=C(C)NC(SCc2nnc(-c3ccc(Cl)cc3)o2)=NC1c1ccc(Cl)cc1Cl (centres undefined) | 37.2% |
| CCCCN(Cc1ccc(C(=O)NO)cc1)C(=O)Nc1ccc(OCCCCCCCCCn2cc(CCCCC(=O)N[C@H](C(=O)N3C[C@H](O)C[C@H]3C(=O)NCc3ccc(-c4scnc4C)cc3)C(C)(C)C)nn2)cc1 | 70.8% |
